Several values for one entry are separate records, joined by “and”; a condition that tells them apart may be missing. Equal values may be shown once. A number with no mark means an inactive call. No rule for the calls is given here.

One may read the inhibition as the relative decrease from the control value, in per cent.

The experiment deals with Botulinum neurotoxin type A (Clostridium botulinum) (UniProt P0DPI0). Kind of experiment: BoNT/A light chain protease inhibitors, biochemical, multiplex microsphere flow cytometry, validation set (AID 588460). The settings on record: at 10 µM, active compounds read high. (In flow cytometry, cells or beads pass a laser one at a time.)
Sequence of Botulinum neurotoxin type A (Clostridium botulinum) (P0DPI0 whole entry, looked up): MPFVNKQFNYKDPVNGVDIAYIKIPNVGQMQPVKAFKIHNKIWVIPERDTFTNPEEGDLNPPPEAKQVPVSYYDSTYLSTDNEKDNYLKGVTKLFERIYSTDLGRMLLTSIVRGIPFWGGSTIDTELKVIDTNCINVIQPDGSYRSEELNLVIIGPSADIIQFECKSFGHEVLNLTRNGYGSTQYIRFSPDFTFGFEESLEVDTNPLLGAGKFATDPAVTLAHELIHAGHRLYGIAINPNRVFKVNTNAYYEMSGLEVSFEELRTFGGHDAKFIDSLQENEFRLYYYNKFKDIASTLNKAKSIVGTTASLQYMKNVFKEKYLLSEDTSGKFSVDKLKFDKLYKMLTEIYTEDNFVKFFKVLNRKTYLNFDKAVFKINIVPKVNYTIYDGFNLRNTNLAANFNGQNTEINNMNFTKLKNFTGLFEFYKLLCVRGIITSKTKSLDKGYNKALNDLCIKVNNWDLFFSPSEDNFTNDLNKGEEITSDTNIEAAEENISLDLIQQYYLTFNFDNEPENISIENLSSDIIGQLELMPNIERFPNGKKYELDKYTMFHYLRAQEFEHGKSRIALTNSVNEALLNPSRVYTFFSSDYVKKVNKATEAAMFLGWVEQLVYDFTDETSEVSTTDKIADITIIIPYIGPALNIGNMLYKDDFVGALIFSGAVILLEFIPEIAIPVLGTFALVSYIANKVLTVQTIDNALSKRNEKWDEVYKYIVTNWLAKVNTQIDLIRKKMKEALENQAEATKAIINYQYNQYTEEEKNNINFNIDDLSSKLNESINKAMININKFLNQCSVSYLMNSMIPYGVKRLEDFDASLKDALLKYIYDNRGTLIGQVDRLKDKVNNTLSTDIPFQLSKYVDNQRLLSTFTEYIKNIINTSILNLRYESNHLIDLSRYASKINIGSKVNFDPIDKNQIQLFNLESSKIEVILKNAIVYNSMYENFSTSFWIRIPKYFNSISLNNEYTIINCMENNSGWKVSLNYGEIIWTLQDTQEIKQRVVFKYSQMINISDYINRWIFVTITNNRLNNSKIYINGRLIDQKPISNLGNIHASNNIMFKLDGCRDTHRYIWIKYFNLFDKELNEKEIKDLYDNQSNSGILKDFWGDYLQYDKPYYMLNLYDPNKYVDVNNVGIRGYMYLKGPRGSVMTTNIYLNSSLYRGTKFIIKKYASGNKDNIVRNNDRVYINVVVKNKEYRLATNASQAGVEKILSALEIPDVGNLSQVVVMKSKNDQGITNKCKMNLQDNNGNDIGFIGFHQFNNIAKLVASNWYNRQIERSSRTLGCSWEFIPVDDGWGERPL
In the case of `CCCOc1ccc(-c2cc(C(=O)NCC3CCCO3)c3ccccc3n2)cc1` (stereo unspecified), the inhibition is -0.7%.
As for `CCCCCCCC(=O)OCC(=O)[C@@]1(O)CC[C@H]2[C@@H]3CCC4=CC(=O)CC[C@]4(C)[C@H]3[C@@H](O)C[C@@]21C`, the inhibition was 0.3%.
To `COCCCC/C(=N\OCCN)c1ccc(C(F)(F)F)cc1` belongs -0.2%.
To `O=C(Oc1cccccc1=O)c1ccccc1` belongs -1.5%.
To `CCC(C(=O)OCCN(CC)CC)c1ccccc1` (stereo unspecified) belongs 0.3%.
Take `Cc1ccccc1-c1coc2cc(O)ccc2c1=O`: the inhibition is 0.2%.
Turning to `C[C@H](CCC(=O)O)[C@H]1CC[C@H]2[C@@H]3C(=O)C[C@@H]4CC(=O)CC[C@]4(C)[C@H]3CC(=O)[C@]12C`, the inhibition was -0.5%.
To `CCC12CN3CC(CC)(CN(C1)C31C(=O)N(C)c3ccc(C)cc31)C2=O` (stereo unspecified) belongs 0.1%; to `Cc1ccc(C2CC(c3cccs3)=NN2C(=O)c2ccco2)o1` (stereo unspecified), -0.5%.
On to `Nc1cccc2nc3ccccc3cc12`, for which the inhibition was 2.3%.
As to `CN1CCC(=C2c3ccccc3CC(=O)c3sccc32)CC1`, the inhibition is 0.8%.
For the compound `Cc1ccccc1C(OCCN(C)C)c1ccccc1` (stereo unspecified), the inhibition is 0.7%.
On to `C[N+]12CCC(CC1)C(OC(=O)C(O)(c1ccccc1)c1ccccc1)C2` (stereo unspecified), for which the inhibition is 0.1%.
As to `CC(C)NC[C@@H](O)c1ccc(O)c(O)c1`, the inhibition is -0.5%.
For the compound `CN(C)C(=O)Oc1cccc([N+](C)(C)C)c1`, the inhibition is 0.2% and -0.7%.
To `COc1cc2c(cc1OC)C(c1ccc(-c3cc(Cl)ccc3Cl)o1)=NCC2` belongs 0.7%.

Source of the values: PubChem BioAssay.
